Source: PubChem
The sample as a whole holds a higher share of hits than the screen did.
HT1080 IDH1KD tx: toxicity to HT-1080 IDH1 knockdown cells (counter line) | 2% of 360,000 active | AID 686971 | Potency, µM (titrated, usually from 46.1 µM), actives largely listed as cytotoxic | HT-1080 IDH1 knockdown viability, ATP luminescence, 48 h
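IDH1KD HT-1080 cells, 750/well, RPMI + 5% FBS; compound pinned after 2 h settling; 48 h, 37 °C; CellTiter-Glo luminescence; % activity normalised to DMSO and no-cell wells; curves fitted, classed by r2 and efficacy.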
IL1B secr inh: inflammasome signaling inhibition, IL-1 beta readout. THP-1 LPS/ATP IL-1B secretion, AlphaLISA, 16 h; stronger effect = lower value. activity change, % at 57.5 µM. 4.7% of 360,000 active; in the data active = activity change below about -50%; inconclusive = mostly about -30% to -49%
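THP-1 cells pretreated 1 hr with compounds (up to 57.5 uM final), then stimulated with LPS (250 ng/mL final) plus ATP (1.25 mM final); secreted IL-1B measured by AlphaLISA after 16 hr, decreased signal indicating inhibition.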
DT40 TDP1 CPT: DT40-hTDP1 cell growth loss with CPT. chicken DT40 Tdp1-/-;hTDP1 cells + 20 nM CPT, ATP luminescence, 48 h. Potency, µM (titrated, usually from 46.2 µM), actives largely listed as inhibitors. 12% of 420,000 active; note: nearly all actives have a fitted effect of over 55% in size
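Cell growth measured by CellTiter-Glo luminescence after a minimum 48 h, 37 C compound exposure with 20 nM CPT in Tdp1-knockout DT40 cells stably expressing hTDP1, seeded 400/well; qHTS titration format.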
ALOX12 inh: blocks human arachidonate 12S-lipoxygenase; P18054; purified 12hLO, xylenol orange hydroperoxide absorbance; Potency, µM (top dose mostly 108 µM), most hits filed as inhibitors; 1.1% of 580,000 active
Target sequence (P18054 whole entry, looked up): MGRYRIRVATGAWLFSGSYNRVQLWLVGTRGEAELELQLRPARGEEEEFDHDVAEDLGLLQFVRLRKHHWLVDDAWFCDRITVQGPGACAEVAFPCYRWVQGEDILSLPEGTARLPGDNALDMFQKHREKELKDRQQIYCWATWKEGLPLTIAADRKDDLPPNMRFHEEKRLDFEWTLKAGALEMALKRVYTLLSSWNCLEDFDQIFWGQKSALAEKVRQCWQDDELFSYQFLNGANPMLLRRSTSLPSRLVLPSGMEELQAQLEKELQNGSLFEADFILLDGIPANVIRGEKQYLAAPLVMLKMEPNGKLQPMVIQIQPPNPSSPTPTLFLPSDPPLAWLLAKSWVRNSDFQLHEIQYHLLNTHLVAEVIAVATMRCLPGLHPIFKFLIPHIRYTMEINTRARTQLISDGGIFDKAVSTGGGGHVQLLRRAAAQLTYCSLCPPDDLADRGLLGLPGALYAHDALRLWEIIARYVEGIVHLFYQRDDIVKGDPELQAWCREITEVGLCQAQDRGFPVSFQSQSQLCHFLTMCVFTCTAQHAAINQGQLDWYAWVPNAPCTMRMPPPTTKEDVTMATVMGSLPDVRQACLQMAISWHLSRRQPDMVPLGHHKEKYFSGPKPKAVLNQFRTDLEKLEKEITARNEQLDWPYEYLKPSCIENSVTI
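Purified human 12hLO (150 nM final) in 25 mM Hepes, 0.01% Triton X-100, pH 7.0 was preincubated 15 min at room temperature with compound. Then 40 uM arachidonic acid was added, 30 min. Hydroperoxide was read by Fe-XO absorbance ratio 573/405 nm.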
HT1080-NT tox: kills 2HG-producing HT-1080-NT fibrosarcoma cells; HT-1080-NT fibrosarcoma viability, CellTiter-Glo ATP luminescence, 48 h; 1.6% of 360,000 active; Potency, µM (doses to about 46.1 µM), actives largely listed as cytotoxic;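 note: NT is the 2HG producing partner of a matched IDH1 knockdown line; nearly all actives have a fitted effect of over 55% in size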
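A 48-hour cytotoxicity screen used HT-1080-NT cells plated 2 hours before compound delivery. ATP-based CellTiter-Glo luminescence measured viability, normalized to DMSO and no-cell controls.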
TDP1 cell noCPT: qHTS for Inhibitors of human tyrosyl-DNA phosphodiesterase 1 (TDP1): qHTS in cells in absence of CPT; DT40 Tdp1-/- hTDP1 cells, no CPT, ATP luminescence, 48 h; Potency, µM (highest dose often 46.2 µM), hits mostly inhibitors; 15% of 420,000 active; note: nearly all actives have a fitted effect of over 55% in size
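Compound effects on proliferation are scored in DT40 Tdp1-/-;hTDP1 cells in the absence of CPT. ATP levels (CellTiter-Glo luminescence) are recorded after a ≥48 hr, 37 °C incubation.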
Hits are given with their value. Unless noted, calls come from the whole dose curve; as a rule, active = well fitted curve in the direction sought with a large enough effect; inconclusive = small, poorly fitted or top-dose-only effect, or another doubt; inactive = no such curve, though single readings can be large; an effect the other way counts as inactive or inconclusive.

Screening OC(COc1ccc(OCC(O)CN2CCCCC2)cc1)CN1CCCCC1 (stereo not drawn) returned HT1080 IDH1KD tx inactive, IL1B secr inh inconclusive, DT40 TDP1 CPT inactive, ALOX12 inh inactive, HT1080-NT tox inactive and TDP1 cell noCPT inconclusive.
For N#Cc1ccc(C(=O)/C=C/c2ccsc2)cc1 the results were ALOX12 inh inactive.
For CS(=O)(=O)N1CCCN(C(=O)c2cnn(Cc3ccccc3Cl)c2)CC1 the results were ALOX12 inh inactive.
For COC(=O)C1=C(C)NC(=O)/C1=C\c1cc(C)n(-c2ccccc2)c1C the results were HT1080 IDH1KD tx inactive, IL1B secr inh inconclusive, DT40 TDP1 CPT inconclusive, ALOX12 inh inconclusive, HT1080-NT tox inactive and TDP1 cell noCPT inconclusive.
Screening CC1(C(=O)NS(=O)(=O)C2CC2)CCCN(C(=O)c2ccc(F)c(Cl)c2)C1 (stereo not drawn) returned HT1080 IDH1KD tx inactive, IL1B secr inh inactive, DT40 TDP1 CPT 5.8µM, ALOX12 inh inactive, HT1080-NT tox inconclusive and TDP1 cell noCPT 5.2µM.
COc1cc2c(cc1CNC(=O)Cn1nc(C)n(Cc3ccccc3)c1=O)CCC2 was read as ALOX12 inh inactive.
Screening O=C(CCS(=O)(=O)c1ccc(Br)s1)Nc1cc(C(F)(F)F)cc(C(F)(F)F)c1 returned DT40 TDP1 CPT 15µM, ALOX12 inh inconclusive and TDP1 cell noCPT 21µM.
`C=CCNc1nc(NCc2cccc(OC)c2)c2sc(-c3ccccc3)cc2n1` gave HT1080 IDH1KD tx inconclusive, IL1B secr inh -107.7, DT40 TDP1 CPT 5.8µM, ALOX12 inh inconclusive, HT1080-NT tox inconclusive and TDP1 cell noCPT 4.11µM.
CCCn1nc(C(=O)NCC2CCCCC2)c2ccccc2c1=O was read as ALOX12 inh inactive.
Screening CCN(CC(=O)Nc1cccc(OC)c1)C(=O)c1cccc(S(=O)(=O)N2CCc3ccccc32)c1 returned HT1080 IDH1KD tx inactive, IL1B secr inh inactive, DT40 TDP1 CPT 23.1µM, ALOX12 inh inconclusive, HT1080-NT tox inactive and TDP1 cell noCPT 16.4µM.
For CCN(CC)Cc1ccccc1CNC(=O)c1cc2ccccc2oc1=O the results were ALOX12 inh inactive.
For CCN(CC)S(=O)(=O)c1cccc(C(=O)NNC(=O)c2ccc3[nH]c(=O)c(=O)[nH]c3c2)c1 the results were HT1080 IDH1KD tx inactive, IL1B secr inh inactive, DT40 TDP1 CPT inactive, ALOX12 inh inactive, HT1080-NT tox inactive and TDP1 cell noCPT inactive.
For CCOC(=O)c1ccccc1 the results were ALOX12 inh inactive.
`COC(=O)c1ccccc1NC(=O)C1COc2ccccc2O1` (stereo not drawn) gave HT1080 IDH1KD tx inactive, IL1B secr inh inactive, DT40 TDP1 CPT inactive, ALOX12 inh inactive, HT1080-NT tox inactive and TDP1 cell noCPT inactive.
For CCOc1cc(S(=O)(=O)N2CCN(CCO)CC2)ccc1Cl the results were ALOX12 inh inactive.
CCc1ccccc1NC(=O)COC(=O)c1c(C)nsc1NC was read as HT1080 IDH1KD tx inactive, IL1B secr inh inactive, DT40 TDP1 CPT 7.31µM, ALOX12 inh inconclusive, HT1080-NT tox 4.11µM and TDP1 cell noCPT 2.91µM.
For CC1CCN(c2nc(/C=C/c3ccccc3)nc3ccccc23)CC1 the results were HT1080 IDH1KD tx inconclusive, IL1B secr inh inactive, DT40 TDP1 CPT inactive, ALOX12 inh inactive, HT1080-NT tox inconclusive and TDP1 cell noCPT inconclusive.
For COc1ccc(/C=N/NC(=O)c2ccc(COc3cccc4cccnc34)cc2)cc1OC the results were HT1080 IDH1KD tx inactive, IL1B secr inh inactive, DT40 TDP1 CPT inactive, ALOX12 inh inactive, HT1080-NT tox inactive and TDP1 cell noCPT inactive.
O=C(NCc1ccc(Cl)c(Cl)c1)c1cc(C2CCCCN2C(=O)c2cccs2)on1 (stereo not drawn) was read as HT1080 IDH1KD tx inactive, IL1B secr inh inactive, DT40 TDP1 CPT 15µM, ALOX12 inh inconclusive, HT1080-NT tox inactive and TDP1 cell noCPT 21µM.
`COc1ccc(C2c3ccc4ccccc4c3Oc3ncn(CCN4CCOCC4)c(=N)c32)cc1` (stereo not drawn) gave HT1080 IDH1KD tx inconclusive, IL1B secr inh -79, DT40 TDP1 CPT 23µM, ALOX12 inh inconclusive, HT1080-NT tox inconclusive and TDP1 cell noCPT inconclusive.
COc1cccc(-c2nc(CS(=O)(=O)CC(=O)NCc3ccccc3OC)c(C)o2)c1 was read as HT1080 IDH1KD tx inactive, IL1B secr inh inactive, DT40 TDP1 CPT inconclusive, ALOX12 inh inactive, HT1080-NT tox inactive and TDP1 cell noCPT 18µM.
`Cc1ccc(F)cc1C(=O)N1CCCC(c2cc(C(=O)NCc3ccccc3)no2)C1` (stereo not drawn) gave HT1080 IDH1KD tx inactive, IL1B secr inh inactive, DT40 TDP1 CPT inconclusive, ALOX12 inh inactive, HT1080-NT tox inactive and TDP1 cell noCPT inconclusive.
